TTR transcr act: TTR transcription activators in neuroblastoma reporter cells, primary screen, cell-based, luminescence, SH-SY5Y, TTR promoter Gaussia luciferase; 1.3% of 92,000 active; activation, % at 16.7 µM; AID 1117267, 2014; 100% = recombinant luciferase protein wells;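 active = activation above the mean of all tested compounds plus 3 SD, cut at about 9.5% in these data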;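 note: cells exposed to compounds for one day before reading; 0% = median of all test compound wells on the plate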
HuH7 TTR inh: TTR promoter reporter inhibitors in hepatoma cells, counter-screen for TTR transcription activator project, cell-based, luminescence, HuH7 hepatoma | AID 1117279, 2014 | HuH7 TTR promoter-Gaussia luciferase reporter | inhibition, % at 16.7 µM | 4% of 1,100 active | shares compounds with TTR transcr act;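 active = average inhibition above the solvent-only control wells' mean plus 3 SD, cut at about 15% in these data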;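 note: 0% = cells with DMSO only and 100% = cells with inhibitor control FD; inhibitors lower well luminescence so higher value means more inhibition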
TTR up confirm: TTR transcription activators, retest, confirmation, cell-based, luminescence, SH-SY5Y, triplicate | SHSY5Y TTR promoter Gaussia luciferase; 100% = purified Lucia enzyme wells, no cells | 1,100 tested, under 10 active | shares compounds with TTR transcr act | AID 1117280, 2014 | activation, % at 16.7 µM;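 active = mean activation above a set limit taken from the earlier primary screen, cut at about 11% in these data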;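 note: 0% = DMSO-treated cells and 100% = recombinant Lucia luciferase without cells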
Starred values were filed as active, the others as inactive. The sample as a whole holds a higher share of hits than the screen did.

SMILES	TTR transcr act	others
COc1cc(C(=O)OCC(=O)NCc2ccc(F)cc2)cc(NC(=O)c2cccs2)c1OC	-2
Fc1ccc(CNCc2ccc3c(c2)OCO3)cc1	-1
COC(=O)c1cnn(-c2ccc(Cl)cc2)c1/C=N/NC(=S)Nc1ccccc1	-2
CC(=O)N1CCN(S(=O)(=O)c2ccc(Cl)cc2F)CC1	1
CN(C)CCCNC(=O)c1cc2sc3ccccc3c2s1	2
C1=CC2CCC1ON2c1ccccc1 (centres undefined)	17*	HuH7 TTR inh=-4;TTR up confirm=0
Cc1ccc(NC(=O)c2ncn(CCCNCc3ccccc3)n2)cc1C	13*	HuH7 TTR inh=-10;TTR up confirm=0
FC(F)(F)c1ccc(Cn2ccc3ccc(-c4ccc5ccn(Cc6ccc(C(F)(F)F)cc6)c5c4)cc32)cc1	0
COc1ccccc1NC(=O)Cc1noc(CSc2nnc(N)s2)n1	11*	HuH7 TTR inh=-21;TTR up confirm=1
Cn1c(=O)c2c(nc(CN3CCc4ccccc4C3)n2Cc2ccccc2)n(C)c1=O	-3
O=C(N[C@H]1CC[C@@H]2SC[C@@H](C(=O)O)N2C1=O)OCC1c2ccccc2-c2ccccc21	3
CC1CC1C(=O)OCC(=O)Nc1ccc(N=Nc2ccccc2)cc1 (centres undefined)	-2
COc1cc(OC)c(NC(=O)c2cccc(F)c2)cc1Cl	-2
COC(=O)[C@@]12CCCCC=C1N(CCc1ccc(Cl)cc1)C(=O)[C@H]2CC(=O)NCCCCc1ccccc1	-2
CCOC(=O)Nc1nc(-c2ccccc2)c(C(=O)c2ccc(Cl)cc2)s1	11*	HuH7 TTR inh=23*;TTR up confirm=0
Cc1ccnc2nc(C(=O)OCC(=O)NCCc3ccc(Cl)cc3)nn12	1
COc1ccc(-c2cc(C(F)(F)F)n3nc(C(=O)N4CCOCC4)nc3n2)cc1	3
CCCC[C@H](C(=O)N(C)c1ccccc1)[C@@H](O)c1ccc(Cl)cc1	0
Cc1ccc(CN2C(=O)N/C(=C\c3ccc(-c4ccc(C(=O)O)cc4C)o3)C2=O)cc1	11*	HuH7 TTR inh=-18;TTR up confirm=0
CC(=O)Nc1ccc(NC(=O)Nc2ccc3c(c2)N(C)C(=O)CS3)cc1	10*	HuH7 TTR inh=3;TTR up confirm=-1
CCCn1nc2cc(C(=O)NCc3ccccc3OC)ccc2c1OCC	0
COc1ccccc1C(=O)NC1CCCCN(Cc2ccc(Cl)cc2)C1=O (centres undefined)	0
COc1ccc(C2c3c(ccc4ccccc34)Oc3ncn4nc(-c5ccco5)nc4c32)cc1 (centres undefined)	3
Cc1ccc(-c2nc3ncccn3c2NC(=O)c2ccc(F)cc2)cc1	0
C=CCN1C(=O)c2ccc(C(=O)N(CC)CC(=O)Nc3ccc(OC)cc3)cc2C1=O	1
SMILES	TTR transcr act	others
CCCc1nc2cc(C)c(Br)c(C)n2c1CC1CCCCC1	-2
COC(=O)[C@]12CCCCC=C1N(Cc1ccc(OC)cc1)C(=O)[C@@H]2CC(=O)N1CCN(C(=O)C2CC2)CC1	1
Cn1c(NC(=O)c2ccc(C(C)(C)C)cc2)cc(=O)n(C)c1=O	0
C/C(Nc1ccc(Cl)cc1)=C1/CCOC1=O	-1
COC(=O)COc1cccc(-n2cnnn2)c1	11*	HuH7 TTR inh=-9;TTR up confirm=1
COC(=O)c1ccc(NC(=O)CN2CCN(CCO)CC2)cc1	-1
COc1ccc(C(=O)N[C@@H]2CC[C@@]34CCCN3C(=O)CCC[C@H]4[C@H]2C)cc1	0
CCOC(=O)N1CCC(NC(=O)c2cc(C(=O)Nc3cccc(C(F)(F)F)c3)ccc2CO)CC1	-2
O=C(CCC1=NS(=O)(=O)c2ccccc2N1)NC1CCCCCCC1	-1
CC(=O)Nc1cccc(-c2ccnc3c2CC(C(=O)Nc2cccc(NS(C)(=O)=O)c2)O3)c1 (centres undefined)	17*	HuH7 TTR inh=-22;TTR up confirm=1
C[C@H](CO)N1C[C@H](C)[C@@H](CN(C)C(=O)Oc2ccccc2)OCc2cn(nn2)CCCC1=O	0
COC(=O)c1ccc2nc(-c3ccc(F)cc3)c(Cc3ccccc3)n2c1	-2
O=c1c2ccccc2oc2ccc(NCCCn3ccnc3)cc12	1
O=C(c1ccco1)N1CCN(C(c2ccc(F)cc2)c2nnnn2CC2CCCO2)CC1 (centres undefined)	11*	HuH7 TTR inh=-6;TTR up confirm=0
COC(=O)[C@]12C[C@H](CC(=O)NCC34CC5CC(CC(C5)C3)C4)C(=O)N(Cc3ccc4c(c3)OCO4)C1=C[C@H](C(C)C)O[C@@H]2C1CC1	0
COc1cc(NC(=O)C(OC(=O)CNC(=O)c2ccccc2)c2ccccc2)cc(C(F)(F)F)c1 (centres undefined)	2
O=C(NCCc1c[nH]c2ccccc12)OCc1cn(Cc2ccccc2Cl)nn1	0
O=C(Nc1ccccc1)Nc1c(-c2ccccc2)nc2ncccn12	-2
COc1cccc(NC(=O)CSc2ccc(-c3sc(C)nc3C)nn2)c1	-2
COc1cc2c(cc1OC)C1=NC(=O)CN1C(SCc1ccc(C)cc1)=N2	-2
COc1ccc(-c2nc(-c3ccncc3)no2)cc1OC	0
Oc1ccc(CNc2ccccc2Br)c2cccnc12	-1
Cc1cnc(CNC(=O)c2csc([C@H]3C[C@H](O)[C@@H](CO)O3)n2)cn1	6
O=C(NC1CCCc2c1cnn2-c1ccc(F)cc1F)c1ccccc1 (centres undefined)	-2
CCN(CC)S(=O)(=O)c1ccc(=O)n(CC(=O)N2Cc3ccccc3CC2C(N)=O)c1 (centres undefined)	3
SMILES	TTR transcr act	others
COc1ccc(C=O)cc1-c1cc(C(C)=O)c2n(c1=O)CCC2	0
Cc1cccc(C)c1-n1nnnc1C1(C)CN(S(C)(=O)=O)CC(=O)N1Cc1ccc(F)cc1 (centres undefined)	-1
CCCCNC(=O)C[C@H]1C(=O)N(Cc2ccc(OC)cc2)C2=CCCCC[C@@]21C(=O)OC	-1
COc1ccc(F)cc1-c1cc(C(C)=O)c2n(c1=O)CCC2	1
COc1ccc(OCCNS(=O)(=O)c2ccccc2)cc1	2
COc1cccc(NC(=O)Nc2nc3ncccn3c2-c2ccc(F)c(F)c2)c1	0
O=S(=O)(Cc1cc(-c2ccc(Cl)cc2)no1)c1ccccc1	12*	HuH7 TTR inh=-21;TTR up confirm=0
Cc1cccc(-c2noc(-c3ccoc3C)n2)c1	3
COc1cc(C2(c3ccc(O)c(OC)c3)C(=O)N(C)c3ccc(C)cc32)ccc1O	1
CCC1(CC)C(=O)N=C2c3ccccc3C(=O)N21	48*	HuH7 TTR inh=-16;TTR up confirm=0
O=C(NC1CCCCC1)c1cccc(S(=O)(=O)N2CCOCC2)c1	2
Cc1ccc(C(=O)Nc2ccc(OCc3ccccc3)cc2)s1	0
O=C(NC(=S)NC1CCSC1=O)c1cccs1 (centres undefined)	4
CC1=C(C)[N+](=O)C2CCCCC2N1[O-] (centres undefined)	13*	HuH7 TTR inh=-6;TTR up confirm=0
O=C(N/C(=C/c1cccnc1)C(=O)N1CCOCC1)c1ccccc1F	20*	HuH7 TTR inh=-3;TTR up confirm=-1
Cc1ccccc1NCC(=O)N/N=C/c1c[nH]c2ccccc12	-2

Source: PubChem BioAssay
